# From PubChem BioAssay
# “And” between values parts separate entries of the source, which are not always exact repeats. Equal values may be shown once. The source made the active and inactive calls.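 Rule for the calls, unless noted: active = thallium flux through the channel raised or lowered by more than 3 SD from vehicle-only wells, actives on both sides; inactive = the rest.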
# Tests used:
# [1] = test system: Hepatitis C virus NS3 helicase; assay: HCV NS3 helicase inhibitors, primary screen, biochemical, fluorescence polarization, NIH Clinical Collection (AID 743270; call rule not given here); settings: NS3 helicase binding to Cy5-dT15 DNA, stronger effect = higher value, concentration not given here
# [2] = target: Single-stranded DNA-binding protein (Escherichia coli (strain K12)) (UniProt P0AGE0); assay: E. coli SSB displacement from DNA, counter-screen for HCV NS3 helicase inhibitor project, biochemical, fluorescence polarization, NIH Clinical Collection (AID 743271; in the data active = inhibition above about 28%); settings: stronger effect = higher value, concentration not given here
# [3] = fluorescence interference in NS3h assay format, artefact control for HCV NS3 helicase inhibitor project, biochemical, NIH Clinical Collection (AID 743272; call rule not given here;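 note: HCV NS3 helicase with a Cy5 labelled single stranded DNA probe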); settings: fluorescence interference counterscreen, stronger effect = lower value
# [4] = stimulators of nuclear beta-catenin in C2C12, primary screen, imaging, WNT3A-conditioned medium, mouse C2C12, NPC library (AID 1117326; in the data active = nuclear beta-catenin stimulation mostly above about 4.2%, no sharp cut-off; inactive = mostly below about 10%); settings: stronger effect = higher value
# [5] = stimulators of insulin release from INS-1E, primary screen, cell-based, 5 mM glucose, NPC library (AID 1117329;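 active = compound raises insulin release from rat beta cells at 5 mM glucose, no numeric limit stated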); settings: rat INS-1E insulin secretion, at 10 µM, stronger effect = higher value
# [6] = growth inhibition of GSK3B-pretreated HCT116 cells – cell-based, CellTiter-Glo, 0.2 to 20 µM (AID 1117336;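 active = compounds lowering colon cancer cell viability after pretreatment blocking the GSK3B kinase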); settings: HCT116 viability after GSK3B inhibitor, at 20 µM, stronger effect = higher value
# [7] = inhibition of endothelial tube formation, primary screen, imaging, VEGF stimulated, CD31 staining, tube area, NPC library (AID 1117340;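 active = compound that reduces growth-factor-driven endothelial tube area in a mixed cell culture, no cutoff stated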); settings: VEGF-stimulated ADSC/ECFC co-culture, at 10 µM, stronger effect = higher value
# [8] = glucagon-like peptide 1 release enhancers, primary assay, NCI-H716 cell line, NPC library (AID 1117341;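 active = compound raises GLP1 secretion from the human gut endocrine cells, with no numeric limit stated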); settings: NCI-H716 cells, at 10 µM, stronger effect = higher value
# [9] = HCT116 colon cancer cell growth inhibition, primary screen, CellTiter-Glo luminescence, NPC library (AID 1117342;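 active = compounds that lower survival of HCT116 colon cancer cells in the luminescence readout, no numeric limit stated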); settings: at 20 µM (top of the series)
# [10] = CellTiter-Glo luminescent readout of SW480 viability loss, NPC library primary (AID 1117343;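 active = compounds that lower viability of the colon cancer cells in the luminescence readout, with no numeric limit stated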); settings: CellTiter-Glo luminescence; at 20 µM (top of the series)
# [11] = decreased DLD-1 cellular survival, CellTiter-Glo luminescent readout, NPC compound collection, primary HTS (AID 1117346;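 active = compounds that lower survival of DLD-1 colon cancer cells in the luminescence readout, no cutoff given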); settings: DLD-1 viability, CellTiter-Glo luminescence; at 20 µM (top of the series)
# [12] = target: 6-phosphogluconate dehydrogenase, decarboxylating (Homo sapiens) (UniProt P52209); assay: 6PGD enzyme inhibitors, primary screen, biochemical, human, recombinant enzyme, NADPH absorbance (AID 1159550;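 active = at least 20% inhibition of 6-phosphogluconate dehydrogenase activity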); settings: recombinant 6PGD, NADPH absorbance 341 nm; at 10 µM; stronger effect = higher value
# [13] = sensitizers of A549 cells to miR-34 induction, primary screen, imaging, A549 dox-inducible miR-34, nuclei and caspase counts (AID 1347080;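 active = compounds whose cell count with miR-34 switched on is under 0.7 times the count with it off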); settings: A549 miR-34 inducible, Hoechst nuclei count, 48 h
# [14] = survival rescue of mitochondrial mutant cells in low glucose, primary screen, MELAS cybrids, Rieske KO mouse fibroblasts, CellTiter-Glo (AID 1508586;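 active = mean z-score across replicates of 1.96 or higher in either the MELAS or the Rieske mutant cell line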;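 note: z relative to plate mean and SD of compound and empty wells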)
# [15] = target: NAD(+) hydrolase SARM1 (Homo sapiens) (UniProt Q6SZW1); assay: SARM1 TIR NADase inhibitors, cell lysate, NAD-Glo luminescence (AID 1508614;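 active = compound whose remaining NAD level is above about 45 nM, limit read from the data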;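 note: higher remaining NAD means stronger inhibition of SARM1 NADase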); settings: SAM-TIR HEK293T lysate NADase, at 1 µM, stronger effect = higher value
# [16] = target: Mitogen-activated protein kinase 7 (Homo sapiens) (UniProt Q13164); assay: ERK5 transactivation activators in reporter cells, primary screen, cell-based, HTS (AID 1508626;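 active = luciferase signal above three times the same-plate solvent-only control wells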;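 note: luciferase driven by Gal4-ERK5 fusion binding five Gal4 sites before minimal TATA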); settings: HeLa Gal4-ERK5 transactivation, 18 h, at 5 µM, stronger effect = higher value
# [17] = test system: F380Y; assay: modulators of BK channel variants, profiling panel, selectivity assay, cell-based, U2OS BacMam, thallium flux, beta subunits (AID 1259406); settings: at 30 µM;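 note: initial slope of Thallos dye fluorescence rise after thallium is added; log ratio against the mean of 0.3% DMSO vehicle wells on the same plate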
# [18] = test system: F380Y/beta2Delta; assay: as above; settings: at 30 µM
# [19] = target: Calcium-activated potassium channel subunit alpha-1 (Homo sapiens) + Leucine-rich repeat-containing protein 26 (Homo sapiens) (UniProt Q12791+Q2I0M4); assay: as above; settings: F380Y/Slo1WT/gamma1, at 30 µM
# [20] = differential killing of epithelial or mesenchymal cells, primary screen, imaging, PC-3E GFP, TEM4-18 mCherry, co-culture (AID 1345086;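 active = compounds killing one labelled cell type while sparing the other, by normalised counts and ratio limits, not self-fluorescent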;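 note: cells exposed to compound for 72 h before imaging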;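 for red/green cell ratio (normalised): normalised mesenchymal count divided by normalised epithelial count so high means epithelial killing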); settings: imaging cell counts, at 1 µM
# [21] = stronger effect = lower value, cell number ratio, induced over uninduced
# [22] = measured here: relative caspase fold change +Dox/-Dox
# [23] = measured here: total cells with miR-34 induction, stronger effect = lower value
# [24] = measured here: total cells without miR-34 induction
# [25] = MELAS cybrid survival, CellTiter-Glo 48 h, stronger effect = higher value
# [26] = Rieske KO mouse fibroblast survival, CellTiter-Glo 72 h
# Sequence of Mitogen-activated protein kinase 7 (Homo sapiens) (Q13164 whole entry, looked up, the tested form may be a part): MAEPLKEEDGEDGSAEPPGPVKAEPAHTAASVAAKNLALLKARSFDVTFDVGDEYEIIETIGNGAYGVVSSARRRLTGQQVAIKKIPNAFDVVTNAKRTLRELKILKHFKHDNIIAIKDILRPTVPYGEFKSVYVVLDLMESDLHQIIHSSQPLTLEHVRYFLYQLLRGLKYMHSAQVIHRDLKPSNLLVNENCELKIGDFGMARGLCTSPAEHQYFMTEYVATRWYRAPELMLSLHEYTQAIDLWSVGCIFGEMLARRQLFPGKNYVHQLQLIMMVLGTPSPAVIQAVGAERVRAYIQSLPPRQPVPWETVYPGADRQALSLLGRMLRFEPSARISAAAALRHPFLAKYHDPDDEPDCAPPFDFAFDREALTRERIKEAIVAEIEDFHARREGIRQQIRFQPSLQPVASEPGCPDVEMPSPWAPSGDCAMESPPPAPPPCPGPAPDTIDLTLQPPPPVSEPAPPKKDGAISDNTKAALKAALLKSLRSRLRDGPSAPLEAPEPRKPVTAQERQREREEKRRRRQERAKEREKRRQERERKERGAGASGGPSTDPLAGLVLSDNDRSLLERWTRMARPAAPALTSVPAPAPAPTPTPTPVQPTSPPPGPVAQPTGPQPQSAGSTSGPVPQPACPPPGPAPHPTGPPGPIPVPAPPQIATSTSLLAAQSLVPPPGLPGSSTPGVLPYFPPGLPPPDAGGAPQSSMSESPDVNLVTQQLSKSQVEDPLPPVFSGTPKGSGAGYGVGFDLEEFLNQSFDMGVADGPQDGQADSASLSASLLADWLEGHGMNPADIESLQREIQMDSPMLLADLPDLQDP
# Sequence of Calcium-activated potassium channel subunit alpha-1 (Homo sapiens) + Leucine-rich repeat-containing protein 26 (Homo sapiens) (Q2I0M4 whole entry, looked up, one chain of several): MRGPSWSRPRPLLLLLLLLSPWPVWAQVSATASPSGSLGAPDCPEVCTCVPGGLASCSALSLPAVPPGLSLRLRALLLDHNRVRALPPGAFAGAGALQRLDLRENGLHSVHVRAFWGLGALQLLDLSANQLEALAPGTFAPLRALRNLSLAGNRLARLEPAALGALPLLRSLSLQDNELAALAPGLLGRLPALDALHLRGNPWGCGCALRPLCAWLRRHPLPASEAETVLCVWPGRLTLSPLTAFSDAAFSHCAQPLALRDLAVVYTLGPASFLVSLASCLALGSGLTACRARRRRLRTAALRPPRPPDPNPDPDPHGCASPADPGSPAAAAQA
# Sequence of 6-phosphogluconate dehydrogenase, decarboxylating (Homo sapiens) (P52209 whole entry, looked up): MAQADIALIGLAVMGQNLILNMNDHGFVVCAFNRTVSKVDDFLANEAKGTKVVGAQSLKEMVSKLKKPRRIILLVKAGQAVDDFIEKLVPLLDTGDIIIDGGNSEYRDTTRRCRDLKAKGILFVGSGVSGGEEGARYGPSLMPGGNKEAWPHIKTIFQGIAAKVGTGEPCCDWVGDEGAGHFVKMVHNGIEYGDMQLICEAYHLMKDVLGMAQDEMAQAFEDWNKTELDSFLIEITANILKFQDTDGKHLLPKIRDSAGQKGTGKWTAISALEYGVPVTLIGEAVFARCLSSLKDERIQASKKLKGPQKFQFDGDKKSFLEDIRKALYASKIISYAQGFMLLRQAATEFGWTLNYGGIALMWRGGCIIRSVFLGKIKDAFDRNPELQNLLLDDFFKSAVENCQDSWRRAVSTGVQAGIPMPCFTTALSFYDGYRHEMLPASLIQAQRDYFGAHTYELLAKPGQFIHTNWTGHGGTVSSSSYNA
# Sequence of NAD(+) hydrolase SARM1 (Homo sapiens) (Q6SZW1 whole entry, looked up, the tested form may be a part): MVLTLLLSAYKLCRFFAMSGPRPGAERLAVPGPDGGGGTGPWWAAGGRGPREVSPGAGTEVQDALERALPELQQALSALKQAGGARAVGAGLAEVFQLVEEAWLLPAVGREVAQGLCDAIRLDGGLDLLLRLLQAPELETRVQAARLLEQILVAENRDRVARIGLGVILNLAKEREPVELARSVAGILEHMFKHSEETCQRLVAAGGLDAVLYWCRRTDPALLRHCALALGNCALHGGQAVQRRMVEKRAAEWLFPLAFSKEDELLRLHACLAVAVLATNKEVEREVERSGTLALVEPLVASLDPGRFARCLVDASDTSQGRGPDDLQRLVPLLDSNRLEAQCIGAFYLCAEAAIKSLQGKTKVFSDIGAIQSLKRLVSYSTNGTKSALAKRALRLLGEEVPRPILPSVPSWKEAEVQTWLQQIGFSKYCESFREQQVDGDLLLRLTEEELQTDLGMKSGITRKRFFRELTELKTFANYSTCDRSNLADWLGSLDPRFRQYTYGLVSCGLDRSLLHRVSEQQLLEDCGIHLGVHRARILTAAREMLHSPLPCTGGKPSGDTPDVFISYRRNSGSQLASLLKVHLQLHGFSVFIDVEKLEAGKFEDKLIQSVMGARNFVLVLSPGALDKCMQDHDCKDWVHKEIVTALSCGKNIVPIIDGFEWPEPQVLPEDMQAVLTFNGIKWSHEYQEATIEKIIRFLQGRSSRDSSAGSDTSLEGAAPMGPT
structure (smiles),measurement,setting,value
CC(COc1ccccc1)NC(C)C(O)c1ccc(O)cc1 (stereo unspecified),inhibition,[1],-4.09% (inactive)
same,inhibition,[2],1.81% (inactive)
same,fluorescence ratio,[3],0.91 (inactive)
same,nuclear beta-catenin stimulation,[4]; at 10 µM,2.4% (inactive)
same,nuclear beta-catenin stimulation,"[4]; stimulation, at 2 µM",-1%
same,insulin secretion stimulation,[5],3% (inactive)
same,viability decrease,[6],-3.4% (inactive)
same,tube area decrease,[7],15.3% (inactive)
same,GLP1 secretion stimulation,[8],2.4% (inactive)
same,inhibition of viability,[9],18.7% (inactive)
same,viability decrease (inhibition),[10],42.3% (inactive)
same,viability decrease (inhibition),[11],-4.6% (inactive)
same,inhibition,[12],0.0758% (inactive)
same,fold change,[13]; [21],0.93 (inactive) and 0.88 (inactive)
same,fold change,[13]; [22],1.41 and 1.05
same,cell count,[13]; [23],10000 and 8140
same,cell count,[13]; [24],10800 and 9240
same,z-score,[14]; [25],0.843 (inactive)
same,z-score,[14]; [26],0.798
same,remaining NAD,[15],10 nM (inactive)
same,luciferase signal,[16],72 AU (inactive)
same,log fold change Tl+ flux,[17],-0.000146 (inactive)
same,log fold change Tl+ flux,[18],0.0627 (inactive)
same,log fold change Tl+ flux,[19],-0.0341 (inactive)
COc1ccc([C@@H]2Sc3ccccc3N(CCN(C)C)C(=O)[C@@H]2OC(C)=O)cc1,inhibition,[1],-3.18% (inactive)
same,inhibition,[2],-2.76% (inactive)
same,fluorescence ratio,[3],0.98 (inactive)
same,nuclear beta-catenin stimulation,[4]; at 10 µM,0.5% (inactive)
same,nuclear beta-catenin stimulation,"[4]; stimulation, at 2 µM",-0.4%
same,insulin secretion stimulation,[5],1.15% (inactive)
same,viability decrease,[6],17% (inactive)
same,tube area decrease,[7],-3.8% (inactive)
same,GLP1 secretion stimulation,[8],2.5% (inactive)
same,inhibition of viability,[9],32.9% (inactive)
same,viability decrease (inhibition),[10],47.4% (inactive)
same,viability decrease (inhibition),[11],32.3% (inactive)
same,inhibition,[12],-12.8% (inactive)
same,z-score,[14]; [25],0.628 (inactive) and 0.162 (inactive)
same,z-score,[14]; [26],-0.0359 and -0.282
same,remaining NAD,[15],10 nM (inactive)
same,luciferase signal,[16],68 AU (inactive)
same,log fold change Tl+ flux,[17],0.0589 (inactive)
same,log fold change Tl+ flux,[18],-0.00376 (inactive)
same,log fold change Tl+ flux,[19],0.0123 (inactive)
COc1cc(NC(C)CCCN)c2ncccc2c1 (stereo unspecified),inhibition,[1],-5% (inactive)
same,inhibition,[2],0.29% (inactive)
same,fluorescence ratio,[3],0.86 (inactive)
same,nuclear beta-catenin stimulation,[4]; at 10 µM,1.4% (inactive)
same,nuclear beta-catenin stimulation,"[4]; stimulation, at 2 µM",1.8%
same,insulin secretion stimulation,[5],0.4% (inactive)
same,viability decrease,[6],102% (active)
same,tube area decrease,[7],11.2% (inactive)
same,GLP1 secretion stimulation,[8],2.7% (inactive)
same,inhibition of viability,[9],97.2% (active)
same,viability decrease (inhibition),[10],71.5% (active)
same,viability decrease (inhibition),[11],47.3% (inactive)
same,inhibition,[12],-0.957% (inactive)
same,red/green cell ratio (normalised),"[20]; actives lie on both sides, counts scaled to control wells, 1 = unselective",1.43 (inactive)
same,normalised cell number,[20]; measured here: epithelial PC-3E GFP cell survival,0.94
same,normalised cell number,[20]; measured here: mesenchymal TEM4-18 mCherry cell survival,1.34
same,z-score,[14]; [25],-0.353 (inactive) and -0.329 (inactive) and 0.456 (inactive)
same,z-score,[14]; [26],-0.221 and -0.189 and 1.47
same,remaining NAD,[15],10 nM (inactive)
same,luciferase signal,[16],32 AU (inactive)
same,log fold change Tl+ flux,[17],-0.0858 (inactive)
same,log fold change Tl+ flux,[18],-0.141 (active)
same,log fold change Tl+ flux,[19],-0.0425 (inactive)
Cc1cccc(CN2CCN(C(c3ccccc3)c3ccc(Cl)cc3)CC2)c1 (stereo unspecified),inhibition,[1],-3.18% (inactive)
same,inhibition,[2],7.91% (inactive)
same,fluorescence ratio,[3],0.96 (inactive)
same,nuclear beta-catenin stimulation,[4]; at 10 µM,5.6% (inactive)
same,nuclear beta-catenin stimulation,"[4]; stimulation, at 2 µM",-0.6%
same,insulin secretion stimulation,[5],-1.7% (inactive)
same,viability decrease,[6],77.3% (active)
same,tube area decrease,[7],33.4% (inactive)
same,GLP1 secretion stimulation,[8],-2.1% (inactive)
same,inhibition of viability,[9],83.5% (active)
same,viability decrease (inhibition),[10],116% (active)
same,viability decrease (inhibition),[11],87.8% (active)
same,inhibition,[12],-14.5% (inactive)
same,fold change,[13]; [21],0.91 (inactive) and 0.869 (inactive) and 0.905 (inactive)
same,fold change,[13]; [22],2.01 and 1.32 and 1.69
same,cell count,[13]; [23],8220 and 9250 and 10600
same,cell count,[13]; [24],9040 and 10700 and 11700
same,z-score,[14]; [25],-0.845 (inactive)
same,z-score,[14]; [26],-0.151
same,remaining NAD,[15],10 nM (inactive)
same,luciferase signal,[16],96 AU (inactive)
same,log fold change Tl+ flux,[17],0.0137 (inactive)
same,log fold change Tl+ flux,[18],0.0401 (inactive)
same,log fold change Tl+ flux,[19],-0.0345 (inactive)
